KB-3-1 tox = qHTS assay for MDR1-selective chemotherapeutics: Primary screen using the parental adenocarcinoma cell KB-3-1. KB-3-1 viability, CellTiter-Glo ATP luminescence, 72 h. 400,000 compounds, 1.4% hits. Potency, µM (doses to about 46.1 µM), hits mostly cytotoxic; further: on the % scale 0 is the no-effect control and ±100 the full control effect; nearly all actives have a fitted effect of over 60% in size
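Here the drug-naive KB-3-1 line serves as comparator for MDR sub-line selectivity; cells received compound titrations, 72 h at 37 °C, then CellTiter-Glo readout.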
KB-V1 MDR tox = qHTS assay for MDR1-selective chemotherapeutics: Primary screen using the drug-selected MDR subline cells KB-V1; KB-V1 MDR cells viability, CellTiter-Glo, 72 h; Potency, µM (top dose mostly 46.1 µM), actives largely listed as cytotoxic; 400,000 compounds, 3.4% hits; AID 1347076, 2019; further: on the % scale 0 is the no-effect control and ±100 the full control effect; nearly all actives have a fitted effect of over 60% in size
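Cells of the MDR subline KB-V1 are plated, dosed with compound at multiple concentrations, and incubated 72 h at 37 degrees C; CellTiter-Glo is then added and luminescence read after 10 min.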
MCF10A rerep = A quantitative high throughput screen for small molecules that induce DNA re-replication in MCF 10a normal breast cells. MCF 10A DNA re-replication, Hoechst nuclear intensity, 48 h. Potency, µM (series often up to 46.1 µM), inactives show at the top dose activity, positive = re-replication, most hits filed as activators. 350,000 compounds, 2.9% hits; further: % of control where 0% means no effect; nearly all actives have a fitted effect of over 50% in size
ELG1 repair inh = qHTS screen for small molecules that inhibit ELG1-dependent DNA repair in human embryonic kidney (HEK293T) cells expressing luciferase-tagged ELG1. HEK293T ELG1-luciferase reporter, luminescence, 16 h; DNA damage induced by 5-fluorouridine. Potency, µM (titrated, usually from 46.1 µM), without a hit: at the highest dose activity change, negative = inhibition, hits mostly inhibitors. 330,000 compounds, 2.3% hits. AID 504467, 2011; further: on the % scale 0 is the no-effect control and ±100 the full control effect; nearly all actives have a fitted effect of over 55% in size
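Overnight (16 hr) co-exposure of 2,000 cells/well to 5-fluorouridine and compound at 37 °C preceded detection. Luciferase was quantified via ONE-Glo luminescence; loss of signal denotes inhibition.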
SW480 rereplic = A quantitative high throughput screen for small molecules that induce DNA re-replication in SW480 colon adenocarcinoma cells; SW480 DNA re-replication, Hoechst DNA content imaging, 48 h; Potency, µM (doses to about 46.1 µM), without a hit: at the top dose re-replication activation, usual class: activators; 340,000 compounds, 1.8% hits; AID 624297, 2012; further: % of control where 0% means no effect; nearly all actives have a fitted effect of over 55% in size
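DNA re-replication was detected as more nuclei of elevated Hoechst intensity after 48 hr exposure to compound (23 nL pinned per well of 250 cells).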
Active calls of the source: *. This is a sample that favours compounds with a hit; in the whole collection about 8.1% have one here. The call rests on the fitted dose curve; in most records, active means well fitted curve in the direction sought with a large enough effect; inconclusive means small, poorly fitted or top-dose-only effect, or another doubt; inactive means no such curve, though single readings can be large; an effect the other way counts as inactive or inconclusive. Potency means the concentration at half of the fitted maximal effect.

What do the screens show for `Cn1nc(C(=O)Nc2ccc(S(=O)(=O)N3CCCCC3)cc2)ccc1=O`?
KB-3-1 tox: inactive; KB-V1 MDR tox: inconclusive; MCF10A rerep: inconclusive; ELG1 repair inh: 16µM*; SW480 rereplic: -3%

What do the screens show for `CCOc1c(O)ccc(/C=C2\SC(=S)NC2=O)c1[N+](=O)[O-]`?
KB-3-1 tox: inactive; KB-V1 MDR tox: inactive; MCF10A rerep: 26µM*; ELG1 repair inh: 2%; SW480 rereplic: 26%

How did CCOc1ccc(-c2nc(N)ncc2-c2ccccc2)c(O)c1 do in these assays?
KB-3-1 tox: 15µM*; KB-V1 MDR tox: inconclusive; MCF10A rerep: 17%; ELG1 repair inh: -18%; SW480 rereplic: 16%

How did Cc1ccc(NC(=O)CCC(=O)N/N=C/c2ccccc2O)cc1 do in these assays?
KB-3-1 tox: inactive; KB-V1 MDR tox: inactive; MCF10A rerep: 1%; ELG1 repair inh: inconclusive; SW480 rereplic: 11%

What do the screens show for `CC(c1ccccc1)C1C(C#N)=C(N)OC2=C1C(=O)CC(C)(C)C2` (stereo not drawn)?
KB-3-1 tox: inactive; KB-V1 MDR tox: inactive; MCF10A rerep: -2%; ELG1 repair inh: -23%; SW480 rereplic: -14%

How did CCOC(=O)N1CCN(C(=O)c2ccccc2CCc2ccccc2)CC1 do in these assays?
KB-3-1 tox: inactive; KB-V1 MDR tox: inactive; MCF10A rerep: 15%; ELG1 repair inh: 4%; SW480 rereplic: -1%

What do the screens show for `Nc1ccc2c(c1)COc1ccccc1O2`?
KB-3-1 tox: inactive; KB-V1 MDR tox: 18µM*; MCF10A rerep: 3%; ELG1 repair inh: inconclusive; SW480 rereplic: -3%

What do the screens show for `COc1cc(/C=C/c2ccc3cccc([N+](=O)[O-])c3n2)ccc1OCC#N`?
KB-3-1 tox: inactive; KB-V1 MDR tox: inactive; MCF10A rerep: 8%; ELG1 repair inh: 23µM*; SW480 rereplic: 0%

Results for Cc1ccc(/C=C/c2nc3sc(C(=O)O)c(C)c3c(=O)[nH]2)cc1[N+](=O)[O-] ?
KB-3-1 tox: inactive; KB-V1 MDR tox: inactive; MCF10A rerep: 6%; ELG1 repair inh: 23%; SW480 rereplic: 3%

How did COc1ccc(CC(=O)NNC2=Nc3cccc4cccc2c34)cc1 do in these assays?
KB-3-1 tox: inactive; KB-V1 MDR tox: inactive; MCF10A rerep: 21µM*; ELG1 repair inh: 0%; SW480 rereplic: 16µM*

What do the screens show for `Cc1nn(-c2ccccc2)c(N2CCCC2)c1/C=N/NC(=O)c1cc2ccccc2cc1O`?
KB-3-1 tox: inconclusive; KB-V1 MDR tox: inactive; MCF10A rerep: inconclusive; ELG1 repair inh: inconclusive; SW480 rereplic: inconclusive

Results for COCCNc1nc(NCc2cccc(OC)c2OC)c2sccc2n1 ?
KB-3-1 tox: inactive; KB-V1 MDR tox: inconclusive

How did COc1ccc(OCC(=O)Nc2ccc3c(c2)nc(CCN2CCC(C)CC2)n3C)cc1 do in these assays?
KB-3-1 tox: inactive; KB-V1 MDR tox: inactive; MCF10A rerep: -1%; ELG1 repair inh: -2%; SW480 rereplic: -19%

Results for CCN1CCN(S(=O)(=O)c2ccc(Cl)c(C(=O)Nc3ccccc3N3CCCC3)c2)CC1 ?
KB-3-1 tox: inactive; KB-V1 MDR tox: inactive; MCF10A rerep: inconclusive; ELG1 repair inh: -15%; SW480 rereplic: 6.5µM*

How did COCCn1c(C)cc(C(=O)COC(=O)c2n[nH]c3ccccc23)c1C do in these assays?
KB-3-1 tox: inactive; KB-V1 MDR tox: 9.2µM*; MCF10A rerep: inconclusive; ELG1 repair inh: inconclusive; SW480 rereplic: 2%

What do the screens show for `O=C1C(=O)C(c2ccc(O)cc2O)Oc2cc(O)cc(O)c21` (stereo not drawn)?
KB-3-1 tox: inactive; KB-V1 MDR tox: inactive

How did Cc1nc(CS(=O)(=O)c2ccc(Cl)cc2)cc(Sc2ccc(Cl)cc2)n1 do in these assays?
KB-3-1 tox: inactive; KB-V1 MDR tox: inconclusive; MCF10A rerep: 6%; ELG1 repair inh: 21µM*; SW480 rereplic: -2%

Results for COc1cc(NC(=O)CN2CCN(c3ccccc3O)CC2)c(C)cc1[N+](=O)[O-] ?
KB-3-1 tox: inactive; KB-V1 MDR tox: inconclusive; MCF10A rerep: -4%; ELG1 repair inh: 21µM*
